SF1 inhibitor: SF-1 (human) inhibition; Q13285; CHO-K1 Gal4-SF-1 LBD luciferase reporter; inhibition, % at 10 µM; 65,000 tested, 0.55% active;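 active = inhibition above the mean inhibition of all tested compounds plus 3 SD, cut at about 48% in these data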;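 also: 0% = SF-1 transfected cells with DMSO and 100% = mock-transfected cells lacking SF-1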
Target sequence (Q13285 whole entry, looked up, the tested form may be a part): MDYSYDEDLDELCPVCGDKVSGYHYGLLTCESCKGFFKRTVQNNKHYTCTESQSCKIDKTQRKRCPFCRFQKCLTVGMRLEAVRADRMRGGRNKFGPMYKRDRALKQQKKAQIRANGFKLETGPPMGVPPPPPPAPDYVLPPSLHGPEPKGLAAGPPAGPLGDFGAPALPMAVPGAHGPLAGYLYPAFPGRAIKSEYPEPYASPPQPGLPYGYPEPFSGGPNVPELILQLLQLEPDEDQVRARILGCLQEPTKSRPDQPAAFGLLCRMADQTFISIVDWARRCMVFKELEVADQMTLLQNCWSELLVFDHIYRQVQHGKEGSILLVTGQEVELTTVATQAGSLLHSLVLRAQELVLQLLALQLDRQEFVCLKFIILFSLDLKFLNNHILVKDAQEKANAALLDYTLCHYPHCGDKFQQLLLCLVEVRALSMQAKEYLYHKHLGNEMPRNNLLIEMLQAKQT
Active calls of the source: *. The sample as a whole holds a higher share of hits than the screen did.

SMILES | SF1 inhibitor
O=C1C/C(=C/NCc2ccccc2)C(=O)N1 | 6
CCSC1=C(C#N)C(c2ccccc2OC)CC(=O)N1 (centres undefined) | -6
CC(=O)c1cccc(NC(=O)c2cc(C(C)C)on2)c1 | -74
C=CCNC(=O)C1CCN(c2nc(C)cc(-c3ccccc3)n2)CC1 | -102
CC(C)Oc1ccc(/C(O)=C2/C(=O)C(=O)N(CCN(C)C)C2c2ccco2)cc1 (centres undefined) | -28
CCN1C(=S)SC(=O)C1=C1C=C(C)N(CCOC)C(C)=C1 | 6
Cn1c(-c2ccc3ccccc3n2)nc2cnccc21 | -65
Cn1nc(C(=O)NCC2CCCO2)c2ccccc2c1=O (centres undefined) | 6
Cc1nn(-c2nc3ccccc3s2)c(C)c1Oc1ccccc1O | -58
O=C(NCC(c1cccnc1)N1CCN(c2ccc(F)cc2)CC1)c1ccc2c(c1)OCO2 (centres undefined) | 17
Cn1c(SCC(=O)N2CCCCC2)nnc1-c1ccc(S(=O)(=O)N2CCOCC2)cc1 | 10
COc1ccc(-n2nc(C(=O)NCC(=O)N3CCN(c4ccccn4)CC3)c3ccccc3c2=O)cc1 | -60
Cn1c(-c2ccc3c(c2)OCO3)cnc1NCc1ccccc1 | -68
CCCCn1cnc2c(cnn2-c2ccc(Cl)cc2)c1=O | -65
COc1ccccc1NC(=O)CSc1nnc(-c2ccc(C)cc2)o1 | -57
Cc1nnc(NC(=O)NCN2C(=O)C3C4C=CC(C4)C3C2=O)s1 (centres undefined) | 7
Cc1c(C(=O)OCCOC(C)C)[nH]c2c1C(=O)CC(C)(C)C2 | 8
COc1ccc(-c2noc(C3CCCN(C(=O)CCc4ccccc4)C3)n2)cc1 (centres undefined) | 4
CCc1ccc2[nH]cc(C(=O)N3CCCCCC3)c(=O)c2c1 | 1
COc1ccc(-c2nc(-c3ccncc3)no2)cc1OC | -74
O=C(CSc1nnc(-c2cccnc2)n1Cc1ccco1)N1c2ccccc2Sc2ccccc21 | 11
CCC(=O)Nc1ccc(N2CCN(C(=O)c3ccccc3C)CC2)cc1 | 4
O=C(NCCCN1CCOCC1)c1csc2c1CCCC2 | 74*
O=C(Cn1ccsc1=NC(=O)c1ccco1)c1ccccc1 | 5
COC(=O)c1ccc(NC(=O)CN(c2ccc(OC)cc2)S(C)(=O)=O)cc1 | -75
SMILES | SF1 inhibitor
COC(=O)CCCC(=O)Nc1ccc(Cl)c(Cl)c1 | -11
CC(=O)c1c(C)nc2nonc2c1N | 4
COc1cccc2cc(NC(=O)C3CCCCC3)c(=O)oc12 | -66
COc1cccc(N2CCN(c3ncnc4c3[nH]c3ccc(F)cc34)CC2C)c1 (centres undefined) | 96*
CN(C)c1oc(-c2ccc(OCc3ccccc3)cc2)nc1C#N | -61
Brc1ccc(-c2cnc(-c3cccs3)o2)cc1 | -52
O=C(Nc1cccc2ccccc12)c1cnccn1 | -63
c1ccn2c(SCc3cn4ccsc4n3)nnc2c1 | -71
COc1cc(C2C(C#N)=C(C)NC3=C2C(=O)c2ccccc23)cc(OC)c1OC (centres undefined) | 82*
Cn1c(-n2c(-c3ccco3)nc3ccccc3c2=O)nc2ccccc21 | 15
COc1ccc(NC(=O)N2CCCC(c3nc(-c4ccc(C(C)C)cc4)no3)C2)cc1 (centres undefined) | 59*
CCOC(=O)CSc1nnc(CNC(=O)c2ccc(OC)cc2OC)n1-c1ccc(OC)cc1 | 14
CC(C)n1nc(C(=O)NCCc2ccc(S(N)(=O)=O)cc2)c2ccccc2c1=O | -7
CCOC(=O)c1ccc(NC(=O)N(CC)CC)cc1 | -63
CC(=O)N1CCN(c2ccc(Oc3nc(-c4ccccc4)nc4ccccc34)cc2)CC1 | -12
NC(=O)c1cc(Cl)cn(-c2ccccc2)c1=O | 24
COc1cc2c(C#N)c(N3CCN(c4ccccc4OC)CC3)nc(N)c2c(N)n1 | 73*
Oc1c(CN2CCN(c3ccccn3)CC2)cc(Cl)c2cccnc12 | 67*
O=C(NCc1ccccn1)C1CC(=O)N(C2CCCC2)C1 (centres undefined) | -8
CCOC(=O)Cn1c(-c2ccccn2)nc2ccccc21 | 7
CCOC(=O)c1ccc(N2CC(O)=C(c3nc4ccccc4c(=O)[nH]3)C2=N)cc1 | 0
Cc1cc(C)c(C(=O)CSc2n[nH]c(=O)n2C2CC2)cc1C | 12
COc1ccc(CNC(=O)CCc2nc(-c3ccccc3F)no2)c(OC)c1 | 3
Cc1ccc(-c2cnc(NC(=O)CCC(=O)N3CCCCC3)n2C)cc1 | 65*
O=C(c1ccccc1)c1ccccc1C(=O)N1CCOCC1 | 22
SMILES | SF1 inhibitor
O=C(Nc1nc2ccccc2s1)c1ccc(Cl)s1 | -98
Cc1nn(-c2ccccc2)c(C)c1C(=O)OCC(=O)c1c(N)n(CC(C)C)c(=O)n(C)c1=O | 55*
O=C(NCC1CCCO1)c1ccc2nc(N3CCCCC3)sc2c1 (centres undefined) | -54
CC(C)CCn1c(CN2CCN(c3cccc(Cl)c3)CC2)nc2c1c(=O)n(C)c(=O)n2C | -6
Cc1onc(-c2c(F)cccc2Cl)c1C(=O)NCc1ccccn1 | -1
Cn1c(-c2ccccc2)cc2c3no[n+]([O-])c3ccc21 | 73*
Cc1ccc(NC(=O)Cc2nn(C)c(=O)c3ccccc23)cc1F | 80*
Cc1cc(C)nc(NCC(O)CNc2ccccc2Cl)n1 (centres undefined) | 1
O=C(COC(=O)c1ccc(S(=O)(=O)N2CCOCC2)cc1)NC1CCCCCC1 | 3
Cc1ccccc1NS(=O)(=O)c1ccc(OCC(=O)N2CCCC2)cc1 | -9
CCOC(=O)C(NC(=O)c1ccccc1)(N1CCCC1=O)C(F)(F)F (centres undefined) | 8
Cc1csc(NC(=O)Cc2nn(C)c(=O)c3ccccc23)n1 | 54*
CCn1c(SCC(=O)c2ccc(O)c(O)c2)nnc1-c1ccccc1OC | 5
CC1C(O)=C(c2nc3ccccc3[nH]2)C(=N)N1c1ccccc1 (centres undefined) | -54
O=C1c2ccccc2C(O)N1Cc1ccc2c(c1)OCO2 (centres undefined) | -14
Cc1ccc(-c2nc3nc4ccccc4nc3n2Cc2ccco2)cc1 | 59*
O=C(CC(=O)c1ccccc1)Nc1ccc2c(c1)OCCO2 | -61
O=C(Oc1ccc2c(c1)OCO2)c1cc2c(s1)CCC2 | 8
O=C(Nc1nc(-c2ccccn2)cs1)c1ccc(Cl)s1 | 95*
Cc1sc2nc3n(c(=O)c2c1C)Cc1ccccc1-3 | -56
COc1cc(NC(=O)CN2C(=O)c3ccccc3C2=O)c(C(=O)O)cc1OC | -4
C=CCOC(=O)c1sc(NC(=O)c2ccco2)nc1C | -93
CC(C)COC(=O)N(C)c1ccc(C(O)(C(F)(F)F)C(F)(F)F)cc1 | -12
CC(=O)c1c(C)[nH]c(C(=O)Nc2ccc3c(c2)OCCO3)c1C | -61
CCc1nn(CC(=O)O)c(=O)c2ccccc12 | -18
SMILES | SF1 inhibitor
CC(C)c1cc(C(=O)NC2CCCCC2)no1 | -54
COc1ccc(N2C(=O)CC(c3ccc(OC(C)C)cc3)C2=O)cc1 (centres undefined) | 1
O=C(CSc1nnc(COc2cccc3cccnc23)o1)N1CCc2ccccc21 | 53*
COc1cccc(NC(=O)N2CCN(c3cccc(C)c3)C(C)C2)c1 (centres undefined) | -2
COc1ccccc1NC(=O)C1=C(C)Nc2nc(CCCO)nn2C1c1ccc2c(c1)OCO2 (centres undefined) | -12
CCc1ccccc1NC(=O)CSc1nnc([C@@H]2CCCN2C(=O)OC(C)(C)C)o1 | 10
COc1ccc(/C=N\n2nnc3ccccc32)cc1 | 70*
c1ccc(-c2noc(-c3ccc4ccccc4c3)n2)nc1 | 91*
COc1ccc(CC(=O)Nc2cccc(-c3nnc(-c4cccc(C)c4)o3)c2)cc1OC | 93*
CCOC(=O)N1CCC(NC(=O)c2cccnc2SC)CC1 | -2
CCCc1cc(=O)n2[nH]c(-c3ccc(Br)cc3)cc2n1 | -112

Screens as filed in PubChem.
